# Data taken from PubChem BioAssay.
# Values joined by “and” are separate entries in the source; they are usually repeats but may differ in a detail not shown here. Equal values may be shown once. Results filed as inconclusive are left out. For some assays here: Measured potencies and affinities stand elsewhere. Active and inactive are the calls of the source. Cut-off read from the data, not from the text of the source, unless noted: active = inhibition above about 80%; inactive = the rest.
# Assays:
# [1] = restoration of touch response, mutant HTT neurons – whole organism, C. elegans mechanosensory neurons, N-terminal huntingtin (AID 1599); details: C. elegans polyQ-huntingtin mechanosensory neurons, stronger effect = higher value
# [2] = GFP-Q80 aggregate reduction, neuronal-like cells, cell-based, NGF-treated PC12, GFPQ80 (AID 1614); details: PC12 NGF-treated GFP-polyQ80 inclusion reduction;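 note: lower means fewer inclusions and 0 means no inclusions at all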
# [3] = viability loss in pontine glioma line – cell-based, SU-DIPG-XVII, MIPE5.0, CellTiter-Glo, qHTS, dose response (AID 1347060; cut-off not given, nearly all actives have AC50 up to about 26 µM); details: CellTiter-Glo ATP luminescence
# [4] = viability loss in pontine glioma line – cell-based, SU-DIPG-XIII, MIPE5.0, CellTiter-Glo, qHTS, dose response (AID 1347064; cut-off not given, nearly all actives have AC50 up to about 23 µM); details: CellTiter-Glo ATP luminescence
# [5] = growth inhibition of DIPG cells – cell-based, MIPE5.0 library, qHTS (AID 1347068; cut-off not given, nearly all actives have IC50 up to about 30 µM); details: SU-DIPG-XXV viability
# [6] = biological target: ATP-dependent translocase ABCB1 (Homo sapiens) (UniProt P08183); test: P-glycoprotein substrate transport blockade – cell-based (AID 377; in the data active = fluorescence slope change above about 50%); details: MDR1-expressing cells, fluorescent substrate accumulation slope; stronger effect = higher value; concentration not given here
# [7] = test system: Aerobactin synthetase IucA (Klebsiella pneumoniae); test: inhibition of K. pneumoniae IucA enzyme – biochemical, Tocris library, absorbance (AID 1345561; call rule not given here;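 note: 100% = enzyme without compound and 0% = no enzyme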); details: purified IucA enzyme assay, absorbance (OD) read-out; stronger effect = lower value;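 tested at 8 µM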
# [8] = viability loss in pontine glioma line – cell-based, SU-DIPG-XIII, MIPE4.0, CellTiter-Glo, qHTS, dose response (AID 1347061; cut-off not given, nearly all actives have AC50 up to about 37 µM;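 note: cells exposed to compound for 48 hours before readout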); details: CellTiter-Glo ATP luminescence
# [9] = viability loss in pontine glioma line – cell-based, SU-DIPG-IV, MIPE4.0, CellTiter-Glo, qHTS, dose response (AID 1347063; cut-off not given, nearly all actives have AC50 up to about 30 µM;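 note: compound exposure lasted 48 hours before the viability readout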); details: CellTiter-Glo ATP luminescence
# [10] = compounds altering HSF1 focus formation in cells – imaging, Selleck Cancer Library (AID 1347162; in the data active = plate-normalised HSF1 focus index below about 0.46); details: human cells, HSF1 nuclear foci imaging, at 10 µM; SSMD: measured here: HSF1 foci SSMD mean; cell count: measured here: cell number; plate-normalised HSF1 focus index: stronger effect = lower value
# [11] = growth inhibition, single agent or in combination, cell-based, chromothripsis tumors, cisplatin or BGB combos (AID 1671449); details: LFS_MB_P medulloblastoma cells;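 note: cells exposed for 96 hours; 0% = vehicle DMSO and 100% = killing by high DMSO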
# [12] = growth inhibition, single agent and combos, cell-based, chromothripsis tumors, cisplatin or BGB combos (AID 1671450); details: HDN33 neuroblastoma cells, stronger effect = higher value;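 note: cells exposed to compound for four days; 0% = vehicle DMSO and 100% = cell killing by high DMSO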
# [13] = growth inhibition, single agents and combos, ICB984, cell-based, cisplatin or BGB combos, synergistic combos for chromothripsis tumors (AID 1671451; call rule not given here;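 note: cells exposed for 96 hours before readout; 0% = vehicle DMSO and 100% = killing by high DMSO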); details: ICB984 medulloblastoma cells, drug combinations, stronger effect = higher value
# [14] = growth inhibition, single agents and combos, LFS_MB_1R, cell-based, cisplatin or BGB combos, synergistic combos for chromothripsis tumors (AID 1671452); details: LFS_MB_1R medulloblastoma cells, stronger effect = higher value;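 note: cells exposed for 96 hours before readout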
# [15] = growth inhibition, single agents and combos, HTB85, cell-based, BGB or cisplatin IC20 combos, synergistic combos for chromothripsis tumors (AID 1671453); details: HTB85 osteosarcoma cells, drug combinations, stronger effect = higher value;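 note: cells exposed for 96 hours before readout; 0% = vehicle DMSO and 100% = high DMSO killing control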
# [16] = growth inhibition, single agents and combos, CRL2098, cell-based, BGB or cisplatin IC20 combos, synergistic combos for chromothripsis tumors (AID 1671454); details: CRL2098 osteosarcoma cells, drug combinations, stronger effect = higher value;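 note: cells exposed for 96 h before readout; 0% = vehicle DMSO and 100% = killing by high DMSO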
# [17] = growth inhibition, MDA-MB-436, cell-based, BGB or cisplatin combos, synergistic combos for chromothripsis tumors (AID 1671458; call rule not given here;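 note: cells exposed for 96 hours; 0% = vehicle DMSO and 100% = killing by high DMSO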); details: MDA-MB-436 breast carcinoma growth inhibition, drug combinations, stronger effect = higher value
# [18] = BT084 cell growth, single and combined drugs, ICGC_MB145, cisplatin and BGB IC40 combos (AID 1671461); details: BT084 medulloblastoma cells, drug combinations, stronger effect = higher value;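 note: cells exposed to drugs for 96 hours; 0% = vehicle DMSO and 100% = high DMSO full killing control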
# [19] = RCMB18 cell growth, single agent and combined, cisplatin and BGB IC40 combos (AID 1671462); details: RCMB18 medulloblastoma cells, stronger effect = higher value;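 note: cells exposed to compound for four days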
# [20] = CRL1545 cell growth, single agent and combined, cisplatin and BGB IC20 combos (AID 1671464); details: CRL1545 osteosarcoma cells, stronger effect = higher value;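 note: cells exposed to compound for 96 hours before readout; 0% = vehicle DMSO and 100% = high DMSO killing control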
# [21] = measured here: combination with BGB IC40, at 0.05 µM
# [22] = measured here: with BGB IC20 combination, at 0.5 µM
# [23] = measured here: with cisplatin IC20 combination, at 0.5 µM
# [24] = measured here: combination with cisplatin, at 0.5 µM
# ATP-dependent translocase ABCB1 (Homo sapiens), sequence (P08183 whole entry, looked up): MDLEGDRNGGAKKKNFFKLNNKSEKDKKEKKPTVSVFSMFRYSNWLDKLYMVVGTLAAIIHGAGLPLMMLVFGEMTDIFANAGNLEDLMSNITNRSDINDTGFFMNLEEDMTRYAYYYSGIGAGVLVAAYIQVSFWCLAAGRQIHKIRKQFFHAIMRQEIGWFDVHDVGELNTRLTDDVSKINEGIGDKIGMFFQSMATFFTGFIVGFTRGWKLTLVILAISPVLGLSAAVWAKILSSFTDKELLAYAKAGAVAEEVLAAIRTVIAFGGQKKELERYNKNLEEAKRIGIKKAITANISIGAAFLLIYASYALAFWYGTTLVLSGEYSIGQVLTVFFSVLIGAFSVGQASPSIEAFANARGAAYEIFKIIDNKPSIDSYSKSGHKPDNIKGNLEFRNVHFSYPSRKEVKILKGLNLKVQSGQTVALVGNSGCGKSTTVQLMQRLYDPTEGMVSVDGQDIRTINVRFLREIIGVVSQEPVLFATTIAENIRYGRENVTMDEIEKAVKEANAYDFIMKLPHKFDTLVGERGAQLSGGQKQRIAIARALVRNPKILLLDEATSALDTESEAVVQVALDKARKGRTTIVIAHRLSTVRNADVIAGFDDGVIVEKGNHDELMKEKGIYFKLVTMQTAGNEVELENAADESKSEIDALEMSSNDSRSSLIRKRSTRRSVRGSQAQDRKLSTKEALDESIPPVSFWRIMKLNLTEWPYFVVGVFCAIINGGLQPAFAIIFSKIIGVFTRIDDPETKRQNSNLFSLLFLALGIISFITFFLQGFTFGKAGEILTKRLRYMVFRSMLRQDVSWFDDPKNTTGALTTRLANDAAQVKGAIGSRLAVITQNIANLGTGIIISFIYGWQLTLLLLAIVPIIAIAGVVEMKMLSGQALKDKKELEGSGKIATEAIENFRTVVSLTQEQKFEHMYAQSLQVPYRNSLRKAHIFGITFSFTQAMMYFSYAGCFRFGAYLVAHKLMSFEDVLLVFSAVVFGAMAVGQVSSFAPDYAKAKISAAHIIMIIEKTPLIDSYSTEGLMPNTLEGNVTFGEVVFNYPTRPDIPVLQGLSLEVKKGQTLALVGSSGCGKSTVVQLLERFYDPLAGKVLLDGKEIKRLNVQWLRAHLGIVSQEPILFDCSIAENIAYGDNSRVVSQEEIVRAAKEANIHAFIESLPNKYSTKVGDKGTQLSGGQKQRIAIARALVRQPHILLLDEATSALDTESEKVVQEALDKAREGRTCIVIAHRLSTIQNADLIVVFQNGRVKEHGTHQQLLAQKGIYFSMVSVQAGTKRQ
structure (smiles),measurement,setting,value
Nc1ncnc2c1ncn2[C@@H]1O[C@H](CO)[C@@H](O)[C@@H]1O,rescue above control,[1],-14.3
same,inclusion score,[2],1.5
same,outcome,[3],inactive
same,outcome,[4],inactive
same,outcome,[5],inactive
C[N+]1(C)CCCC(OC(=O)C(O)(c2ccccc2)c2ccccc2)C1 (configuration not stated),fluorescence slope change,[6],13% (inactive)
same,rescue above control,[1],-3.59
same,inclusion score,[2],2
CNCCC(Oc1ccc(C(F)(F)F)cc1)c1ccccc1 (configuration not stated),fluorescence slope change,[6],110% (active)
same,remaining activity,[7],124% (inactive)
C[C@H]1COc2c(N3CCN(C)CC3)c(F)cc3c(=O)c(C(=O)O)cn1c23,outcome,[3],inactive
same,outcome,[8],inactive
same,outcome,[9],inactive
same,outcome,[4],inactive
same,outcome,[5],inactive
CC1=C(/C=C/C(C)=C/C=C/C(C)=C\C(=O)O)C(C)(C)CCC1,fluorescence slope change,[6],188% (active)
same,outcome,[4],inactive
same,outcome,[5],inactive
CC[C@H]1OC(=O)[C@H](C)[C@@H](O[C@H]2C[C@@](C)(OC)[C@@H](O)[C@H](C)O2)[C@H](C)[C@@H](O[C@@H]2O[C@H](C)C[C@H](N(C)C)[C@H]2O)[C@](C)(OC)C[C@@H](C)C(=O)[C@H](C)[C@@H](O)[C@]1(C)O,outcome,[9],inactive
COc1ccc(/C=C/C(=O)Nc2ccccc2C(=O)O)cc1OC,remaining activity,[7],119% (inactive)
same,outcome,[3],inactive
same,outcome,[8],inactive
same,outcome,[9],inactive
same,outcome,[4],inactive
same,outcome,[5],inactive
CS(=O)(=O)c1ccc(C2=C(c3ccccc3)C(=O)OC2)cc1,outcome,[3],inactive
same,outcome,[8],inactive
same,outcome,[9],inactive
same,outcome,[4],inactive
same,outcome,[5],inactive
CN(C)c1nc(N(C)C)nc(N(C)C)n1,rescue above control,[1],6.66
same,inclusion score,[2],2
same,outcome,[3],inactive
same,outcome,[9],inactive
same,outcome,[4],inactive
same,outcome,[5],inactive
same,SSMD,[10],0.836
same,cell count,[10],7300
same,plate-normalised HSF1 focus index,[10],1.03 (inactive)
same,inhibition,"[11]; at 0.5 µM, stronger effect = higher value",-34.2% (inactive) and -27.6% (inactive)
same,inhibition,"[11]; measured here: combination with BGB IC20, at 0.005 µM",-17.9% and -27.7%
same,inhibition,"[11]; measured here: combination with BGB IC40, at 0.005 µM",-17.9% and -14.9%
same,inhibition,[11]; [21],-9.42% and -37.8%
same,inhibition,"[11]; measured here: combination with cisplatin, at 0.5 µM, stronger effect = higher value",-34.2% and -25.4%
same,inhibition,"[11]; measured here: combination with cisplatin, at 5 µM, stronger effect = higher value",-44.4% and -48.3%
same,inhibition,"[12]; BGB combo, at 5 µM",-7.22% and 3.98%
same,inhibition,[12]; at 0.5 µM,2.99% (inactive) and -25.1% (inactive)
same,inhibition,"[12]; cisplatin combo, at 5 µM",-6.3% and -2.36%
same,inhibition,[12]; [22],12.7% and -32.8%
same,inhibition,[12]; [23],1.13% and -2.01%
same,inhibition,"[12]; single agent, at 5 µM",-11% and -2.53%
same,inhibition,"[13]; BGB IC20 combo, at 0.005 µM",-31.6% and 0.139%
same,inhibition,"[13]; BGB IC40 combo, at 0.005 µM",-11.1% and -14.4%
same,inhibition,"[13]; BGB IC40 combo, at 0.05 µM",-16% and -10.6%
same,inhibition,[13]; at 0.5 µM,-16.4% (inactive) and -22.8% (inactive)
same,inhibition,"[13]; cisplatin combo, at 0.05 µM",-16% and -14.5%
same,inhibition,"[13]; cisplatin combo, at 0.5 µM",-23.9% and -10.7%
same,inhibition,"[13]; cisplatin combo, at 5 µM",-16.8% and 0.591%
same,inhibition,"[13]; measured here: 5 uM single agent, at 5 µM",-7.32% and -28.4%
same,inhibition,[14]; at 0.5 µM,-12.2% (inactive) and -12.7% (inactive)
same,inhibition,[14]; [21],-30.7% and -16.9%
same,inhibition,[14]; [24],-26.8% and 10.6%
same,inhibition,"[14]; measured here: combination with cisplatin, at 5 µM",4.67% and 9.66%
same,inhibition,[15]; at 0.5 µM,-13.6% (inactive) and -3.84% (inactive)
same,inhibition,"[15]; measured here: with BGB IC20, at 0.5 µM",-29.4% and -7.2%
same,inhibition,"[15]; measured here: with BGB IC20, at 5 µM",-7.32% and 14%
same,inhibition,"[15]; measured here: with cisplatin IC20, at 0.5 µM",-12.3% and -1.06%
same,inhibition,"[15]; measured here: with cisplatin IC20, at 5 µM",6.76% and 3.22%
same,inhibition,"[15]; single agent, at 5 µM",-2.06% and 11.5%
same,inhibition,[16]; at 0.5 µM,-49.5% (inactive) and -47.8% (inactive)
same,inhibition,"[16]; measured here: combination with BGB at IC20, at 0.5 µM",-51.4% and 13.2%
same,inhibition,"[16]; measured here: combination with cisplatin at IC20, at 0.5 µM",-47.8% and -102%
same,inhibition,[17]; at 0.5 µM,-22.6% (inactive) and -14.7% (inactive)
same,inhibition,"[17]; measured here: BGB combination, at 0.5 µM",-20.2% and -14.3%
same,inhibition,"[17]; measured here: BGB combination, at 5 µM",-29.4% and -4.55%
same,inhibition,"[17]; measured here: cisplatin combination, at 0.5 µM",-45.1% and -27.9%
same,inhibition,"[17]; measured here: cisplatin combination, at 5 µM",-26.8% and -16.1%
same,inhibition,[18]; at 0.5 µM,-16.2% (inactive) and -0.543% (inactive)
same,inhibition,"[18]; cisplatin combination, at 0.5 µM",-6.73% and -17%
same,inhibition,"[18]; cisplatin combination, at 5 µM",-56% and -11.7%
same,inhibition,"[18]; measured here: BGB IC40 combination 0.05 uM, at 0.05 µM",-15.3% and -38.9%
same,inhibition,"[18]; single agent, at 5 µM",-26.9% and -18.4%
same,inhibition,[19]; at 0.5 µM,-17.5% (inactive) and -22.8% (inactive)
same,inhibition,"[19]; cisplatin combo, at 5 µM",8.02% and 8.44%
same,inhibition,"[19]; measured here: BGB IC40 combination, at 0.05 µM",-20.9% and -5.23%
same,inhibition,[19]; [24],-20.5% and -16.6%
same,inhibition,"[19]; single agent, at 5 µM",-16.6% and -17.8%
same,inhibition,[20]; at 0.5 µM,-6.92% (inactive) and -37.6% (inactive)
same,inhibition,[20]; [22],-15.7% and -14.1%
same,inhibition,[20]; [23],-2.53% and -51.8%
same,inhibition,"[20]; single agent, at 0.05 µM",-4.42% and -41.6%
same,inhibition,"[20]; single agent, at 5 µM",18.4% and -24.6%
